Hits are enriched below; roughly 4.5% of the tested compounds scored in any of these assays.
HDAC3 inh = inhibitors of human histone deacetylase 3 | recombinant HDAC3, fluorogenic peptide/trypsin coupled, fluorescence | inhibition, % at 8.3 µM | hit rate 0.15% among 320,000; in the data active means inhibition above about 26%, passing the limit was not always enough; inconclusive means no clear call, values can overlap the other calls
Target sequence (O15379 whole entry, looked up): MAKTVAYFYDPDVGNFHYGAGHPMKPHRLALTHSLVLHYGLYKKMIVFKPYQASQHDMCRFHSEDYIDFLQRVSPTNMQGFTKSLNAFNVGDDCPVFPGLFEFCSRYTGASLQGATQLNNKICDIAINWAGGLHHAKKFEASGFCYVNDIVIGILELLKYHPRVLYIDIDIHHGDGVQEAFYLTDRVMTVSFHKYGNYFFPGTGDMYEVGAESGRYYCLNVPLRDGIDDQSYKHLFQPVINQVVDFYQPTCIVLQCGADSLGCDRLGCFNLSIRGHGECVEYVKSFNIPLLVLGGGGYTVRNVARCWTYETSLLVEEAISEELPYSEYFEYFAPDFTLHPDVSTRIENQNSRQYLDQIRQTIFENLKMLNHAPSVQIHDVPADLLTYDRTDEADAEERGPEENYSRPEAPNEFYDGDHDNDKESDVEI
Rtt109 Vps75 = inhibitors of Candida albicans Rtt109/Vps75 histone acetyltransferase | inhibition, % at 34.9 µM | hit rate 0.16% among 330,000 | Q5AAJ8 | purified Rtt109/Vps75, ThioGlo CoA-SH fluorescence, 4 h | AID 540336;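 active means inhibition of at least 50% in every replicate; inconclusive means best replicate reaches 50% inhibition but some replicates fall short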
Efflux pump inh = inhibitors of Candida antifungal efflux pumps expressed in yeast | S. cerevisiae Candida pump triplex, Nile Red efflux | inhibition, % at 10 µM | hit rate 0.44% among 330,000;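 active means plate passing quality check with inhibition over a set limit, or well fluorescence over plate mean plus 4 SD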;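 further: Nile Red retained in pooled yeast measured as flow cytometry median fluorescence; 0% = buffer negative control and 100% = Enniatin B positive control; higher means more Nile Red kept so more efflux inhibition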
Rce1 inh = inhibitors of yeast Ras-converting enzyme; calls only; hit rate 0.27% among 290,000; yeast membranes, quenched prenylated peptide cleavage fluorescence; Q03530;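 active means fall in fluorescence gain of 50% or more versus controls, with final raw signal at or below 3038400; inconclusive means same 50% fall but final raw signal above 3038400; inactive means fall in fluorescence gain under 50%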;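 further: plate controls were neutral control wells for no effect and wells lacking membranes for full effect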
GRK2 aptamer HTS = human GRK2 inhibition via aptamer displacement; inhibition of aptamer binding, % at 10 µM; hit rate 0.59% among 330,000; P25098; AID 488847; bead flow cytometry, FAM-aptamer displacement from GRK2;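 active means inhibition of aptamer binding above 40%, roughly 3 SD of noise, on plates passing a quality check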;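 further: median bead fluorescence of bound FAM aptamer so fluorescent compounds give negative values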
ALR inh = human ALR oxidase inhibition via reduced H2O2 | purified ALR, DTT oxidation, H2O2 HRP-luminol luminescence | hit rate 3.8% among 290,000 | inhibition, % (test concentration not listed);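 active means mean replicate inhibition above about 79%, with every replicate also reaching it, limit read from the data; inconclusive means only one of the two criteria met; inactive means mean below limit and not every replicate reaching it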
Target sequence (P55789 whole entry, looked up): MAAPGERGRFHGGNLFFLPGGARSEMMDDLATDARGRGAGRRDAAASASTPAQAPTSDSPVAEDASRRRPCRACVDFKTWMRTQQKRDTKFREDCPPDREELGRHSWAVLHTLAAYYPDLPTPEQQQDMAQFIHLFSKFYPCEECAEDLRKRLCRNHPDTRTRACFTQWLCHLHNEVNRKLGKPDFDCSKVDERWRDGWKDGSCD
Numbers without * were called inactive; i = inactive; ? = inconclusive; / = no result given; + = active, no number.

SMILES | HDAC3 inh | Rtt109 Vps75 | Efflux pump inh | Rce1 inh | GRK2 aptamer HTS | ALR inh
C=CCSc1nnc2c(n1)OC(c1ccco1)Nc1ccccc1-2 (stereo not drawn) | 4 | -6 | 0 | i | 3 | 98*
C/C(=N\NC(=O)c1cc(O)ccc1O)c1cccc(NC(=O)c2cccc(Cl)c2)c1 | -1 | 4 | 0 | i | 5 | 90*
O=C(CCN1CCCCC1)NNC(=S)NC(=O)c1ccc(Br)cc1 | / | -4 | 0 | i | 2 | 99*
CCNC(=S)NNC(=O)c1csc2c1CCC(C)C2 (stereo not drawn) | -1 | 2 | 0 | i | 0 | 26
O=C(c1ccc(-c2cc(O)c3ncccc3c2)cc1)N1CCNCC1 | 9 | 5 | 0 | / | 0 | -11
O=C(CSCc1ccc(F)cc1)NC1CCCC1 | -2 | 1 | 0 | i | 0 | -4
CC1(CCc2ccccc2)NC(=O)N(CC(=O)Nc2ccc(OC(F)F)cc2)C1=O (stereo not drawn) | -5 | 1 | 0 | / | 0 | -6
COC(C(=O)Nc1ccnn1C1CCN(Cc2ccc(Cl)s2)CC1)c1ccccc1 (stereo not drawn) | -1 | 9 | 0 | i | 3 | 2
CCN(CC)S(=O)(=O)c1ccc2c(c1)nc(CCC(=O)OCC(=O)Nc1cc(Cl)cc(Cl)c1)n2C | 15 | -1 | 1 | i | 1 | -1
COc1ccc(C(=O)Nn2c(C)nc3ccccc3c2=O)cc1[N+](=O)[O-] | 0 | -4 | 0 | i | 0 | /
O=C1c2ccc(-c3ccc4c(c3)C(=O)N(CCO)C4=O)cc2C(=O)N1CCO | / | 16 | 0 | i | 5 | /
COc1ccc(/C=N/NC(=O)c2cccc(S(=O)(=O)N3CCCC3)c2)cc1O | 6 | 2 | 0 | / | 3 | 97*
Cc1c(Cc2ccccc2)c(=O)oc2c(C)c(OCC(=O)N3CCC(C(=O)O)CC3)ccc12 | -45 | 4 | 0 | + | 3 | /
CC(C)[C@H](NC(=O)c1ccco1)C(=O)OCC(=O)c1ccc2c(c1)NC(=O)CO2 | 2 | / | 0 | i | 5 | 100*
N#Cc1c(N2CCN(C(=O)c3ccccc3)CC2)nc(-c2ccccc2)c2c1CCCC2 | -10 | -19 | 0 | + | 1 | -4
CC1(C)CC(=O)C(=Cc2cn(CCC#N)nc2-c2ccc(Cl)cc2)C(=O)C1 | 1 | -1 | 0 | / | 2 | 13
COc1ccccc1CC(=O)Nc1cc(Cl)ccc1O | 6 | -4 | 0 | i | 5 | 0
Cc1ccc2nc(/C(C#N)=C/c3ccccc3C(=O)O)[nH]c2c1 | 0 | -3 | 0 | i | 3 | /
C[C@H]1NS(=O)(=O)c2ccc(Br)cc2O[C@H]1c1ccccc1 | / | 0 | 0 | / | 1 | /
COc1ccc(C(=O)Nc2ccc(N3CCCC3)cc2)cc1 | 3 | -1 | 0 | i | 0 | 20
COc1cccc(Nc2ccc(C(=O)O)cc2N)c1 | -6 | 3 | 0 | ? | 1 | 99*
CCC(=O)NCCSc1c[nH]c2ccccc12 | -1 | -3 | 0 | i | 0 | 56
CCc1nc(SCC(=O)c2ccc3c(c2)OCCO3)c2ccccc2n1 | 34* | 7 | 0 | i | 7 | /
O=C(N/N=C/c1c[nH]c2ccccc12)c1ccc(O)c(O)c1 | 10 | 21 | 0 | i | 0 | 99*
C=CCn1c(-c2cc(-c3ccc(C)cc3)nc3ccccc23)n[nH]c1=S | -1 | ? | 0 | i | 3 | 94*
SMILES | HDAC3 inh | Rtt109 Vps75 | Efflux pump inh | Rce1 inh | GRK2 aptamer HTS | ALR inh
Cc1c(NC(=O)CN2CCN(c3ccc(O)cc3)CC2)c(=O)n(-c2ccccc2)n1C | 7 | 5 | 0 | i | 0 | 99*
COc1cccc(-c2nc(CS(=O)(=O)CC(=O)NCCc3cc(OC)ccc3OC)c(C)o2)c1 | 3 | 8 | 0 | i | 0 | 99*
CCOC(=O)[C@H]1[C@H]2COc3ccccc3[C@@H]2N2C(=O)CNC(=O)[C@@]12C | 3 | 14 | 0 | / | 0 | -4
COc1ccc(-n2c(-c3cnccn3)n[nH]c2=S)cc1 | 10 | 10 | 0 | i | 1 | 90*
COc1ccc(N2CCN(C(CNC(=O)c3ccc4c(c3)OCO4)c3ccco3)CC2)cc1 (stereo not drawn) | -3 | 3 | 0 | i | 2 | 57
CC1SC(=S)N(c2ccc(N(C)C)cc2)C1=O (stereo not drawn) | -9 | -8 | 0 | i | 10 | 99*
Cc1c(C(=O)Nc2cccc(N(C)S(C)(=O)=O)c2)cccc1[N+](=O)[O-] | 0 | -21 | 0 | i | 0 | -7
CCCCn1c(SCc2nnc(-c3ccccc3)o2)nc2c1c(=O)n(C)c(=O)n2C | 0 | 9 | 0 | / | 0 | 78*
Cc1nnc(NC(=O)c2nc(S(=O)(=O)Cc3ccccc3)ncc2Cl)s1 | / | -8 | 0 | i | 1 | 99*
Cc1cc2nc3n(c2cc1C)CCCN3 | -7 | -2 | 0 | i | 0 | /
CCCc1cc(=O)[nH]c(SCC(=O)c2cc(C)n(C)c2C)n1 | -10 | 1 | 0 | i | 1 | 98*
Cc1cc(-c2n[nH]c(=S)n2/N=C/c2cccc(O)c2)n[nH]1 | -1 | 7 | 0 | i | 1 | 96*
CN1/C(=C\C=O)C(C)(C)c2ccccc21 | 8 | 8 | 0 | i | 0 | -4
CCCCOc1ccc(C(=O)NNC(=O)c2cnccn2)cc1OC | -4 | 19 | 0 | / | 0 | 1
COc1ccc(CCN2C(=O)N[C@@H](C(C)C)C2=O)cc1 | -1 | -3 | 0 | i | 1 | /
O=C(CSC1=NCCN1)NC(c1ccccc1)c1ccccc1 | 3 | -7 | 0 | / | 0 | 99*
O=C(O)CCCN1C(=O)/C(=C\C(Cl)=C\c2ccccc2)SC1=S | -4 | -6 | 0 | i | 0 | 98*
COc1cccc(/C=N/NC(=O)c2nnn(-c3nonc3N)c2C(C)C)c1OCc1ccc(F)cc1 | 1 | 8 | 0 | + | 2 | -1
CCOC(=O)N1CCN(C(=O)CS(=O)Cc2nc(-c3cccc(C)c3)oc2C)CC1 (stereo not drawn) | 3 | -2 | 0 | i | 0 | 99*
COc1ccc(S(=O)(=O)Nc2ccccc2C(=O)NCc2cccnc2)cc1OC | -15 | 19 | 0 | i | 0 | -1
O=C1CSC(c2cccnc2)N1CC1CC1 (stereo not drawn) | -1 | -2 | 0 | i | 0 | /
CC(C)Cn1c(N)c(C(=O)COC(=O)c2cc(S(=O)(=O)N3CCOCC3)ccc2Br)c(=O)n(C)c1=O | 34* | 13 | 1 | / | 0 | /
COc1ccc([C@@H]2CC=C(C(=O)O)[C@H](c3ccc(Cl)cc3)N2S(=O)(=O)c2ccc(C)cc2)cc1OC | -3 | 10 | 0 | / | 0 | 4
COCCn1c(SCC(=O)c2cc(C)n(C)c2C)nc2ccccc2c1=O | -7 | -3 | 0 | i | 4 | 99*
CN1/C(=C\C=C2/SC(=S)N(CC(=O)O)C2=O)C(C)(C)c2ccccc21 | 6 | ? | 0 | / | 13 | 98*
Nc1nc2c(Cl)cc(Cl)cc2s1 | -4 | 0 | 0 | i | 0 | /
O=C(NCc1ccco1)c1ccc(COc2ccccc2Cl)cc1 | -3 | 1 | 0 | i | 3 | 99*

Bioassay records (PubChem)
